Reference: PubChem BioAssay (NCI)
Compounds without any hit were thinned out: in the full panel of roughly 83,000, 20% have a hit.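 48-hour exposure, single concentration, 96-well plates; percent growth endpoint where 0 means no net growth. Active: below 10.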 A number with no mark means an inactive call. The source made the active and inactive calls.

How the values were obtained:
Experiment in all cases: NCI-60 one-dose screen, 48 h (100 = growth as untreated, 0 = no growth, -100 = all killed)
Details in all cases: 10 µM unless noted
[1] = system: T-47D breast
[2] = system: BT-549 breast
[3] = system: MDA-MB-435 melanoma
[4] = system: SW-620 colon
[5] = system: MCF7 breast
[6] = system: HCT-116 colon
[7] = system: HCC-2998 colon
[8] = system: KM12 colon

SMILES | growth [1] | growth [2] | growth [3] | growth [4] | growth [5] | growth [6] | growth [7] | growth [8]
Cc1c(-c2cnc3ccc(Cl)cc3c2C(=O)O)nnn1-c1ccc(Cl)cc1 | 88% | 82% | 105% | 112% | 98.5% | 76.7% | 102% | 109%
C#CCOc1ccc(C2=NN(CCCC)C3N=C(Cl)c4ncn(CCCC)c4N23)cc1OCC#C (centres undefined) | 69.6% | 90.6% | 86.7% | 88.7% | 81.8% | 83.1% | 107% | 88.3%
O=C(/C=C\c1ccc(O)c(O)c1)c1ccccc1O | 67% | 5.5% (active) | 67.9% | 67.7% | 48% | 83.7% | 60.7% | 60.7%
C=CN(C(=O)N1CCN(c2cc3c(cc2F)c(=O)c(C(=O)O)cn3C2CC2)CC1)c1nc(-c2ccc(C)cc2)cs1 | 36.3% | 11.9% | 22.1% | 20.8% | 7.94% (active) | 10.9% | 39% | 21.9%
COc1cc2c(cc1-c1c(C)noc1C)ncc1nc(C3CCOCC3)n(C3CCC(OC(F)F)CC3)c12 (centres undefined) | 11.3% | 77.1% | 48.9% | 76.3% | 18.5% | 66.1% | 56.5% | 44.3%
C/C(=N\NC(=O)c1ccc(C(C)(C)C)cc1)c1ccc(O)cc1O | 24.4% | 31.2% | 27.7% | 29.9% | 4.92% (active) | 18.5% | 8.71% (active) | 22.8%
CCCS(=O)(=O)Nc1cccc(Nc2ncnc3cc(NC(=O)CCl)ccc23)c1Cl | -41.8% (active) | -68.2% (active) | -46.9% (active) | -33.6% (active) | -13% (active) | -27.9% (active) | 4.99% (active) | -32.2% (active)
Cc1nc2ccccc2c(/C=C/c2ccc(Br)cc2)c1C(=O)/C=C/c1ccccc1 | 10.1% | 21.7% | -47.3% (active) | 2.35% (active) | 14% | -49.1% (active) | -41.4% (active) | 7.65% (active)
CC1=NN(c2cccc(Cl)c2)C(=O)/C1=C\C=C\c1ccccc1 | 36.7% | 78.4% | 13.6% | 1.26% (active) | 10.9% | -89.2% (active) | 30.9% | 16.1%
COC(=O)[C@H]1Cc2c([nH]c3ccccc23)[C@H](c2ccc3c(c2)OCO3)N1 | 91.8% | 99.5% | 101% | 102% | 93.3% | 97.6% | 97.6% | 99.3%
O=C(/C=C/c1ccc(Cl)cc1)c1ccc(Nc2ccnc3cc(Cl)ccc23)cc1 | 96.4% | 145% | 64.8% | 60.7% | 78.6% | 16.9% | 88.1% | 50%
Cc1oc2ccc(O)c(CN3CCCCCC3)c2c1C(=O)Nc1ccc(C(F)(F)F)cc1 | 74% | 78.5% | 58.2% | 67.4% | 48.1% | 32.7% | 11.2% | 65.5%
CC(C)(C)n1cc(-c2ccnc(NCCNS(=O)(=O)c3ccc(Br)cc3)c2)c(-c2cccc(O)c2)n1 | 8.09% (active) | 30.8% | 28.1% | 5.53% (active) | 8.18% (active) | 19.7% | -17.5% (active) | 17.3%
O=c1c2cccc3c(N4CCOCC4)ccc(c32)c2nc3ccccc3n12 | 38.1% | 93.8% | 104% | 103% | 24% | 87% | 73.2% | 78.1%
O=C(CSc1nnc(-c2cc(-c3ccc(Cl)cc3)nc3ccccc23)n1-c1ccccc1)Nc1ccc(Cl)cc1 | 96.5% | 110% | 102% | 106% | 88.3% | 86.3% | 111% | 102%
COc1cc(C(=O)/C=C/c2c(-c3cccs3)nc3sc(C)cn23)cc(OC)c1OC | 3.31% (active) | -0.944% (active) | -15.1% (active) | 6.94% (active) | 1.13% (active) | 2.71% (active) | 20.2% | -8.4% (active)
COc1ccc(-c2nc(SCCC(C)C)nc(N/N=C(/C)c3ccc(N)cc3)c2C#N)cc1 | 85% | 96.7% | 104% | 95.2% | 86.1% | 94.3% | 97.4% | 92.1%

SMILES | growth [1] | growth [2] | growth [3] | growth [4] | growth [5] | growth [6] | growth [7] | growth [8]
C#CC(F)(F)[C@]1(O)CCC2C3CCC4=CC(=O)CCC4=C3[C@@H](c3ccc(N(C)C)cc3)C[C@@]21C (some centres undefined) | 44% | 88.7% | 103% | 103% | 57.8% | 71.2% | 111% | 99.3%
CN1/C(=C/C=C/c2n(Cc3ccc4ccccc4c3)c(Cl)c(Cl)[n+]2Cc2ccc3ccccc3c2)Oc2ccccc21 | -50.2% (active) | -84.8% (active) | -81.8% (active) | -79.9% (active) | -72.8% (active) | -82.2% (active) | -87.6% (active) | -80.9% (active)
CC/C(=C(/c1ccc(Cl)cc1)c1ccc(OCCCN(C)C)cc1)c1ccc(OC)cc1 | 51.1% | 86.1% | 64.7% | 4.55% (active) | 9.13% (active) | 46.6% | 16.8% | 31.7%
O=S(=O)(Nc1ccc(Br)cc1)c1ccc(-c2cnc(C3CC3)o2)cc1 | 18.6% | 47.1% | -9% (active) | 11.1% | 16.1% | 18.7% | 56.2% | 24.6%
N#Cc1c(-c2ccc(F)cc2)cc(-c2cccc(Cl)c2)[nH]c1=O | 59.9% | 54.6% | 77.1% | 104% | 54.5% | 67.1% | 94.2% | 56.1%
CC(C)(C)n1cc(-c2ccnc(NCCNS(=O)(=O)c3cccc4ccccc34)c2)c(-c2cccc(O)c2)n1 | 31.4% | 60.5% | 78.6% | 35.8% | 49.4% | 46.5% | 66.3% | 57.5%
CCCCCCC/C=N/NC(=O)c1ccc(-n2cc(-c3ccccc3)nn2)cc1 | 95.4% | 82.1% | 90.8% | 95.6% | 85.9% | 97.5% | 88% | 86.8%
Cc1[nH]c(C(=O)Nc2ccccc2OC2CCNC2)c(Cl)c1Cl (centres undefined) | 83.2% | 88% | 86.4% | 79.8% | 67.3% | 42.8% | 94.4% | 84.2%
O=C(NC1CCCCCC1)c1ccc2c(=O)n3c(nc2c1)CCCCC3 | 100% | 100% | 112% | 101% | 100% | 104% | 121% | 115%
COc1cc(C(=O)c2c(-c3ccccc3)oc3ccccc23)cc(OC)c1O | 28.7% | 47.4% | -30.9% (active) | 14.6% | 21.8% | 30.7% | 78.4% | 27.7%
CN(C)c1ccc(Cc2cc(-c3ccccc3)nn(C/C(=N/O)c3ccccc3)c2=O)cc1 | 11.8% | 61.2% | 38% | 62.1% | 29.1% | 46% | 81.2% | 31.8%
C=C(C)[C@@H]1CCC[C@]2(C(=O)OC)CC[C@]3(C)[C@@H](CC[C@@H]4[C@@]5(C)CCCNC(C)(C)[C@@H]5CC[C@]43C)[C@@H]12 | 75.9% | 93.9% | 92.9% | 86.7% | 86.5% | 93.3% | 96.3% | 85.8%
O=c1c(Cc2ccc(F)cc2)cc(-c2ccccc2)nn1C/C(=N/O)c1ccccc1 | 11.8% | 48.4% | 48.8% | 58.7% | 26.2% | 35.1% | 61.3% | 34.7%
CCCC[N+]1(C)CCN=C1Cc1ccccc1 (centres undefined) | 101% | 123% | 104% | 98.4% | 100% | 101% | 93.7% | 118%
C=C(c1ccc(OC)c(/C=C/C(=O)c2cc(OC)c(OC)c(OC)c2)c1)c1cc(OC)c(OC)c(OC)c1 | 17.2% | 1.8% (active) | -28.1% (active) | -12.4% (active) | 8.83% (active) | -62.4% (active) | 11.4% | -4.59% (active)
CCOC(=O)CC1CSC(N/N=C(/C)c2cccc(C(F)(F)F)c2)=N1 (centres undefined) | 104% | 85.6% | 101% | 104% | 90.5% | 96.9% | 101% | 97.7%
